Hits are enriched below; roughly 21% of the tested compounds scored in any of these assays.
Shiga toxin inh: A qHTS for Small Molecule Inhibitors of Shiga Toxin; 290,000 compounds, 9.2% hits; inhibition, % at 38.7 µM; Vero cells, Shiga toxin protein synthesis inhibition reporter; in the data active = inhibition mostly above about 28%, no sharp cut-off; inactive = mostly below about 43%; note: 0% is about no effect
Pf growth 48h: Primary qHTS for delayed death inhibitors of the malarial parasite plastid, 48 hour incubation; P. falciparum luciferase growth in erythrocytes, 48 h; 310,000 compounds, 5.9% hits; Potency, µM (highest dose often 28.7 µM), without a hit: at the highest dose activity change, negative = inhibition, usual class: inhibitors; note: potency is the fitted concentration of half-maximal effect; % is set by controls: 0 for no effect and ±100 for the full control effect
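Luminescence readout; reporter = integrated firefly luciferase in P. falciparum. RBC culture at 2% hematocrit, 0.1% parasitemia final, 37 C/5% CO2; decreased signal taken as growth inhibition.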
Pf growth 96h: Primary qHTS for delayed death inhibitors of the malarial parasite plastid, 96 hour incubation; P. falciparum luciferase reporter growth, 96 h; Potency, µM (series often up to 28.7 µM), for inactives: at the top dose activity change, negative = inhibition, usual class: inhibitors; 320,000 compounds, 6.9% hits; note: potency is the fitted concentration of half-maximal effect; % is set by controls: 0 for no effect and ±100 for the full control effect
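Luminescence readout: decreased luciferase signal marks inhibited growth of reporter-expressing P. falciparum in infected red cells (2% hematocrit, 0.05% parasitemia final), exposed to compound two generations (96 h, 37 C, 5% CO2).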
CHX counter: Cycloheximide Counterscreen for Small Molecule Inhibitors of Shiga Toxin; AID 2314, 2010; 300,000 compounds, 12% hits; max response, %; cell reporter, cycloheximide protein synthesis inhibition counterscreen; in the data active = max response mostly above about 13%, no sharp cut-off; inactive = mostly below about 14%; note: read at 38.3 µM for the half of the compounds with a filed dose; 0% is about no effect
Numbers without * were called inactive; i = inactive; ? = inconclusive; . = not tested or not shown; + = active, no number; [ ] = dose if it differs, or a comment. Unless noted, calls come from the whole dose curve; as a rule, active = well fitted inhibition curve with a large enough effect; inconclusive = small, poorly fitted or top-dose-only effect, or another doubt; inactive = no such curve, though single readings can be large or run the other way.

SMILES	Shiga toxin inh	Pf growth 48h	Pf growth 96h	CHX counter
Nc1nnc(SCCOc2cccc(Br)c2)s1	46.3	56.6%	41.4%	11.1
CCOC(=O)CC(NC(=O)c1ccc(C)cc1)c1ccc(OC)cc1 (stereo not drawn)	-17.2	?	?	7.5
CSc1ccccc1NC(=O)CN(C)C(=O)c1ccc(-n2cccn2)cc1	.	1.1%	-7.3%	.
O=S1(=O)N(Cc2ccccc2F)CCCN1Cc1c(F)cccc1Cl	20.5	9.5%	-4.5%	-2.1
C/C(=N/NC(=O)c1ccc2c(c1)OCO2)c1ccc(NC(=O)C(F)(F)F)cc1	35.6*	116.2%	89.5%	41.2*
CC(C)(C)c1ccc(OCc2ccc(C(=O)Nc3cccnc3)o2)cc1	157.2*	?	-19.3%	75.4*
CC(CNS(=O)(=O)c1ccc(Cl)cc1)n1cncn1 (stereo not drawn)	-10.2	8.9%	33.4%	-3.0
COC(=O)c1cc(Br)ccc1NC(=O)CCNC(=O)c1ccco1	-2.8	13.6%	11.8%	-1.9
CCOc1ccc(S(=O)(=O)N(CC)CC(=O)NCc2ccncc2)cc1	-8.6	-11.8%	-25.5%	1.4
COc1ccc(C(=O)Nc2cc(Cl)ccc2N2CCOCC2)cc1S(=O)(=O)N1CCOCC1	.	10.4µM*	?	.
CCc1ccc(NC(=O)C2CCCN(S(=O)(=O)c3cnc[nH]3)C2)cc1 (stereo not drawn)	-8.5	-5.7%	?	-2.3
CCCCNc1nc2c(-c3ccccc3)nnn2c2ccccc12	6.3	-5.2%	-1.7%	4.1
CCc1nnc(NC(=O)CSc2ccc(-c3nc4ccccc4[nH]3)cn2)s1	82.9*	4.3%	69.2%	26.5*
CC(C)N1CCN(Cc2ccccc2C(F)(F)F)CC1CCO (stereo not drawn)	-23.8	5.2%	-1.8%	-2.0
Cc1cccc(C(=O)N[C@H](C(=O)NCCc2ccc(Cl)cc2)C(C)C)c1	21.0	2.2%	9.9%	-4.0
CCOc1ccc2ncc(S(=O)(=O)c3ccc(C)cc3)c(N3CCC4(CC3)OCCO4)c2c1	-8.5	11.7µM*	7.38µM*	-1.2
Cc1ccc(SCCC(=O)NC(C)(C)C)cc1	73.2*	118.5%	80.1%	44.3*
CC(C)C[C@@H](NC(=O)[C@@H](O)[C@H](N)Cc1ccccc1)C(=O)O	34.3*	.	.	40.5*
O=C(NC1=NCCS1)c1cccc(OC(F)F)c1	75.8*	415.9%	i	36.3*
CCC(C)(C)n1nnnc1C(c1cccs1)N1CCc2ccccc21 (stereo not drawn)	7.2	9.28µM*	7.6%[5.75 µM]	-1.0
O=C1C(C=NCc2cccnc2)=C(O)c2ccccc21	100.7*	58.4%	3.7%	71.6*
C=CCn1c(SCC(=O)N(CC)C2CCS(=O)(=O)C2)nc2cc(C(=O)O)ccc2c1=O (stereo not drawn)	.	-17.5%	8.6%	.
COc1cccc(CNS(=O)(=O)c2c(C)nc3sccn3c2=O)c1	-1.4	3.9%	0.522µM*	-2.5
O=c1ccc(-c2ccccc2)nn1Cc1ccccc1F	12.5	-33.7%	13.1µM*	19.2
O=C(CCc1ccccc1)N=C1SC2CS(=O)(=O)CC2N1c1ccccc1 (stereo not drawn)	-10.5	11.3%	7.6%	-0.7
SMILES	Shiga toxin inh	Pf growth 48h	Pf growth 96h	CHX counter
COc1cc(NC(=O)c2cc(-c3cccc(O)c3)on2)cc(OC)c1OC	-10.7	.	30.8%	-0.4
C=CCc1ccc(OCCOCCN(C)C)c(OC)c1	-2.8	.	-16.4%	-2.7
COc1ccc(C(=O)NCc2ccco2)cc1S(=O)(=O)NC1CC1	.	-8.3%	-20.2%	.
CCOC(=O)C(Cc1ccccc1)C(=O)NCc1ccccc1 (stereo not drawn)	1.8	20.8%	3.29µM*	-1.9
CCOC(=O)[C@H]1[C@H]2COc3ccc(Br)cc3[C@H]2N2C(=O)CNC(=O)[C@@]12C	.	3.9%	?	.
CC(=O)c1c(C)[nH]c(C(=O)Nc2cc(F)ccc2C)c1C	-1.0	-0.2%	5.8%	9.7
O=C(NN1CCOCC1)c1ccccc1Br	4.7	29.4%	?	-1.7
CCOC(=O)c1ccc(-n2c(C)ccc2C)cc1	19.4	-22.6%	7.38µM*	1.4
O=C(Nc1ccc(N2CCOCC2)c(Cl)c1)c1ncn[nH]1	27.7	?	.	46.5
COc1cccc(OC)c1C(=O)N1CCN(C(=O)c2ccc(-c3ccccc3)cc2)CC1	-3.6	?	?	5.4
CN(Cc1ccc(C(C)(C)C)cc1)C(=O)c1ccc2c(=O)n3c(nc2c1)CCC3	.	13.1µM*	?	.
Cc1c(O)ccc(-c2n[nH]c(C(=O)O)c2-c2nc3ccccc3s2)c1O	59.3*	46.5%	63.6%	23.5*
S=C(NCCN1CCOCC1)Nc1ccc(Cl)cc1Cl	-2.3	-1.1%	?	-1.3
CCOC(=O)N1CCN(C(=O)c2ccccc2NC(=O)COc2ccccc2)CC1	108.6*	33.2%	45.1%	31.2*
COc1ccccc1-c1noc(-c2cc(OC)c(OC)c(OC)c2)n1	4.1	-25.8%	?	-2.1
Cc1ccc(Cn2cc(/C=N/Nc3ccc([N+](=O)[O-])cn3)c3ccccc32)cc1	+	?	?	18.9*
COc1cc(CCCN2C(=S)NC[C@@H]2Cc2ccccc2)cc(OC)c1OC	-4.1	-15.6%	-10.7%	2.1
COc1ccccc1N1CCN(c2cc(N3CCCC3)nc(C)n2)CC1	-4.1	?	6.1%	-3.7
CCN(CC(=O)NCc1cccs1)C(=O)c1ccc(S(=O)(=O)Nc2cccc(C)c2C)cc1	-0.7	-1.3%	10.5%	-3.2
O=C(Cc1cccs1)N1CCCC(c2nc3c(nnn3Cc3ccc(F)cc3)c(=O)[nH]2)C1 (stereo not drawn)	-15.0	?	-16.8%	11.2
Cc1cccc(NC(=O)[C@H](Cc2ccccc2)NC(=O)[C@@H]2Cc3ccccc3CN2)c1	24.9	-13.8%	1.8%	15.3*
O=S(=O)(Nc1ccc(N2CCOCC2)cc1)c1ccccc1	-12.5	19.0%	85.9%	-1.7
CCOc1ccc(NC(=O)CSc2nnnn2C2CC2)cc1S(=O)(=O)N1CCCC1	.	?	14.7µM*	.
O=C1CC(c2ccccc2)CC(O)=C1C=Nc1ccccc1O (stereo not drawn)	32.1	?	157.0%	23.2*
CC1(C)CC(NC(=O)C2CCN(S(=O)(=O)c3cccc(C(F)(F)F)c3)CC2)CC(C)(C)N1	.	-21.0%	?	.
O=C(CSc1nc2ccccc2[nH]1)N/N=C/c1ccco1	62.4*	14.5%	45.2%	24.5*
CCOc1ccccc1NC(=S)N(CCCN1CCOCC1)Cc1cn(C)c2ccccc12	16.3	11.7µM*	?	7.4
O=C1NC(c2cn(-c3ccccc3)nc2-c2cccs2)C(C(=O)c2cccnc2)C(O)(C(F)(F)F)N1 (stereo not drawn)	-3.6	.	13.1µM*	-0.1
CCC(C)(C)NC(=O)C(c1ccc(F)cc1)N(Cc1ccccc1)C(=O)c1cnccn1 (stereo not drawn)	14.5	?	0.0%	-1.1
